Source: PubChem BioAssay (Tox21)
Results filed as inconclusive are left out. Where a call stands in place of a potency, no number is given. Calls of active or inactive are those of the source. Calls follow the shape of the dose curve; as a rule, active = well fitted cell-killing curve with a large enough effect in the repeat runs; inconclusive = weak or mixed curves; inactive = flat fitted curve, though single readings scatter.

Assay: qHTS RealTime-Glo MT Cell Viability Assay in HepG2 cells - 8 hour (AID 1224873); also: nearly all actives have a fitted effect of over 55% in size
Conditions: RealTime-Glo luminescence; series mostly up to 76.8 µM
Excerpt: National Center for Advancing Translational Sciences [NCATS]
NIH Chemical Genomics Center [NCGC]
U.S. Environmental Protection Agency [EPA]
National Institutes of Environmental Health Sciences [NIEHS]
National Toxicology Program [NTP]
U.S. Food and Drug Administration [FDA]
Measure of cell viability is critical in the cell-base assay. Analysis of cell viability is necessary for the characterization of cell responses to cytotoxic drugs and environmental stress. A RealTime-Glo MT Cell Viability Assay to monitor cell viability in real time of continues cell culture during 40 hours of compound treatment was used to screen Tox21 10K library compounds in HepG2 cells. The RealTime-Glo MT Cell Viability Assay is a nonlytic, homogeneous, bioluminescent method to measure cell viability in real time using a simple, plate-based method. The assay involves adding NanoLuc luciferase and a cell-permeant prosubstrate to cells in culture. Viable cells reduce the proprietary prosubstrate to generate a substrate for NanoLuc luciferase. This substrate diffuses from cells into the surrounding culture medium, where it is rapidly used by the NanoLuc Enzyme to produce a luminescent signal. The signal correlates with the number of viable cells, making the assay well suited for cytotoxicity studies.
Tox21 Assay Protocol Summary:
The mixture of HepG2 cell suspension and reagents were dispensed at 600cells/6 ul/well in 1536-well tissue culture treated black solid bottom plates using a Multidrop dispenser. After the assay plates were incubated at a 37 C/5% CO2 incubator for 5 hours, 23 nL of compounds dissolved in DMSO, positive and negative controls was transferred to the assay plate by a pintool work station. The plates were incubated at 37 C for 40 hours. The luminescence intensity were measured at 0h, 8h, 16h, 24h, 32h and 40h time points using ViewLux plate reader during compound treatment.

SMILES	Potency
CCO[Si](CCCN)(OCC)OCC	inactive
N[C@H](Cc1c[nH]c2ccccc12)C(=O)O	inactive
CCc1ccccc1CC	inactive
CC1(C)NC(=O)NC1=O	inactive
CN(C)CCOC(=O)COc1ccc(Cl)cc1	inactive
C=C(C)[C@H]1CC=C(C)C(=O)C1	inactive
COc1cc(OC)c(C(=O)CCCN2CCCC2)c(OC)c1	inactive
Cc1ccc(C(C)C)c(O)c1	inactive
CCCCCCCCCCCCCCCCO	inactive
NCCNCCN	inactive
COC(=O)c1cccnc1	inactive
CCCCC(C=O)CC (stereo not given)	inactive
CCCCCCCO	inactive
CCNC(=S)NCC	inactive
CCCCCCCCCCCCCCCC(=O)OC(C)C	inactive
CC(C)OP(=O)(CP(=O)(OC(C)C)OC(C)C)OC(C)C	inactive
CC(=O)OCc1ccco1	inactive
COc1ccccc1OCC(O)CO (stereo not given)	inactive
O=C(O)c1ccccc1C(=O)O	inactive
OC1C(O)C(O)C(O)C(O)C1O (stereo not given)	inactive

SMILES	Potency
O=S(=O)(O)c1ccccc1	inactive
COCCOC(=O)c1ccccc1C(=O)OCCOC	inactive
COc1ccc(CCC(C)=O)cc1	inactive
OCc1cccc(Oc2ccccc2)c1	inactive
O=C(O)c1ccc(S(=O)(=O)N(Cl)Cl)cc1	inactive
NCCCCCCN	inactive
C=CC(C)CCCC(C)(C)O (stereo not given)	inactive
O=C1c2ccccc2CCc2ccccc21	inactive
CC(C)(C#N)c1cc(Cn2cncn2)cc(C(C)(C)C#N)c1	inactive
O=C1CCCC1	inactive
CC1(C)S[C@@H]2[C@H](NC(=O)COc3ccccc3)C(=O)N2[C@H]1C(=O)O	inactive
C[C@]12CC[C@@H]3c4ccc(O)cc4CC[C@H]3[C@@H]1C[C@@H](O)[C@@H]2O	inactive
CC(=O)CC(C)(C)O	inactive
CCCCCCC=O	inactive
CSc1ccc(Cl)cc1	inactive
c1ccc2c(c1)Cc1ccccc1-2	inactive
C=CC(=O)OCCC(=O)O	inactive
O=C(OCC1CCC2OC2C1)C1CCC2OC2C1 (stereo not given)	inactive
CNC(=O)Oc1ccc2c(c1)[C@]1(C)CCN(C)[C@@H]1N2C	inactive
Clc1ccccn1	inactive
